From the supplement of paper PMC11732987, “Enantioselective OTUD7B fragment discovery through chemoproteomics screening and high-throughput optimisation” (Communications Chemistry, 2025)

Experiments:
Assay in all cases: log2 ratio of Biotin-Ahx-Ub-VS probe labelling (fragment/DMSO); higher = less target engagement (more negative = stronger competition), active = hit call of the paper (q ≤ 0.05, log2 ratio ≤ -1)
Conditions in all cases: compound concentration: 200 uM; treatment time: 3 h
USP34 = USP34 (UniProt Q70CQ2)
Summary of the method: (§1)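 HEK293T lysate, 495 µg per sample in Tris/CHAPS/IGEPAL buffer with protease inhibitors, was treated in triplicate with fragment at 200 µM or vehicle for 3 h and then with Biotin-Ahx-Ub-VS at 0.5 µM final for 1 h. Labelled DUBs were NeutrAvidin-enriched, digested with LysC and trypsin, and run by diaPASEF LC-MS/MS. Spectronaut label-free quantities were global-median-normalised, and values are average log2 fragment/vehicle ratios by unpaired t-test on proteins with ≥2 unique peptides.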

USP36 = target: T1, USP36 (UniProt Q9P275)
T1 sequence (whole entry): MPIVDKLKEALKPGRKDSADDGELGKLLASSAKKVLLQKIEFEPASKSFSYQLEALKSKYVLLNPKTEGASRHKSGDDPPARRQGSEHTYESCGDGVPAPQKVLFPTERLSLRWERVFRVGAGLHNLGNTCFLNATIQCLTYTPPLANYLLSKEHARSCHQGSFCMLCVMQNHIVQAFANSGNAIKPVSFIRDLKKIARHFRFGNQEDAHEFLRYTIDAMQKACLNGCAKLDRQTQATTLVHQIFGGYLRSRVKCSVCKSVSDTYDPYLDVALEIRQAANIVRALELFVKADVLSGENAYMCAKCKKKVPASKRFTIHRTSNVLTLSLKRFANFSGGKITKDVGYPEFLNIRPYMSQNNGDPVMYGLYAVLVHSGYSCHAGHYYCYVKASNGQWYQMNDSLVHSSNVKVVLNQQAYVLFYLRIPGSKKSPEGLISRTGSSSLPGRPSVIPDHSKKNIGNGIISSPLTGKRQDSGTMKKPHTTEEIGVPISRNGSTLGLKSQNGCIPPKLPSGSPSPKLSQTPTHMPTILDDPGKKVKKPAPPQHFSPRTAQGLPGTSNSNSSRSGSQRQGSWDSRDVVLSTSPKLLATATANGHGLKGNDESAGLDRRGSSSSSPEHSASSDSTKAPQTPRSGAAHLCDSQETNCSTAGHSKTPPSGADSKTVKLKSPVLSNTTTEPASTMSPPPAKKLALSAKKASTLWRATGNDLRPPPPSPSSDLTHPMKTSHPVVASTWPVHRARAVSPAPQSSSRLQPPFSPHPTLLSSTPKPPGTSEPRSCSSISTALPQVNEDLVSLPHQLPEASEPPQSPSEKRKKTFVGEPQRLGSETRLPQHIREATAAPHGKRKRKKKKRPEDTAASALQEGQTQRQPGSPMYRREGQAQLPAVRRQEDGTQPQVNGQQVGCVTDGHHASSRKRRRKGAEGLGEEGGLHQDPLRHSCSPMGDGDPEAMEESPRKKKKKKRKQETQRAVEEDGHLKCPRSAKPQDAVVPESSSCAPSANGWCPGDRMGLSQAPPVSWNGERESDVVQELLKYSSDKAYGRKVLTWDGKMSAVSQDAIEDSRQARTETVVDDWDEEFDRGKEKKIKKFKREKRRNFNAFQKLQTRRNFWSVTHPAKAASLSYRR
Summary of the method: as §1

USP38 = target: T2, USP38 (UniProt Q8NB14)
T2 sequence (whole entry): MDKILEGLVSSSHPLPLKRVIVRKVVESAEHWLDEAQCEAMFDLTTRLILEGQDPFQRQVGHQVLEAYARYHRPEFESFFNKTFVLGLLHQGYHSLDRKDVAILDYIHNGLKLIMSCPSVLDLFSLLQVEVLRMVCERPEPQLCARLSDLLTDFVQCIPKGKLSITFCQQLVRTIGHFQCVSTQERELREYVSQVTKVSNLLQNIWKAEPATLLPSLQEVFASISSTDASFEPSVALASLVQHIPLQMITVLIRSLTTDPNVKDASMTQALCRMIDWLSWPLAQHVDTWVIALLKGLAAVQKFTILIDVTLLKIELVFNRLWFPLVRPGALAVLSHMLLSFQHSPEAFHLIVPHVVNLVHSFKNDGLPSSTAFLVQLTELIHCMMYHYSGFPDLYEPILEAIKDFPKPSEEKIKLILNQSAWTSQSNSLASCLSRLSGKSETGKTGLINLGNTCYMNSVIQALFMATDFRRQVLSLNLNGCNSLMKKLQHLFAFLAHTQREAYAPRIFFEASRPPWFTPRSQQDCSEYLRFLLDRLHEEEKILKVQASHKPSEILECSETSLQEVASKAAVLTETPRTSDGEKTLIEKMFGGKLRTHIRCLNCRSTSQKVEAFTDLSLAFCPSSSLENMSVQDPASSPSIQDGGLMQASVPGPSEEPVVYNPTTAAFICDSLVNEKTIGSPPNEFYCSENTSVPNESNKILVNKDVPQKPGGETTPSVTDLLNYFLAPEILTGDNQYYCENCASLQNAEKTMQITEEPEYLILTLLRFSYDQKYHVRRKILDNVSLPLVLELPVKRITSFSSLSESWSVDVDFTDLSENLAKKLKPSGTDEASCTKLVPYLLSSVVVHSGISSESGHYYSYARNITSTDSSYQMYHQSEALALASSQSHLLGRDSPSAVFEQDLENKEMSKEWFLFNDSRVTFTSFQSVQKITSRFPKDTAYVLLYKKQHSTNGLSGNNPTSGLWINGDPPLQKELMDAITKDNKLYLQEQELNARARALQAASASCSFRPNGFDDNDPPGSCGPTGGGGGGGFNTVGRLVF
Summary of the method: as §1

USP39 = target: T3, USP39 (UniProt Q53GS9)
T3 sequence (whole entry): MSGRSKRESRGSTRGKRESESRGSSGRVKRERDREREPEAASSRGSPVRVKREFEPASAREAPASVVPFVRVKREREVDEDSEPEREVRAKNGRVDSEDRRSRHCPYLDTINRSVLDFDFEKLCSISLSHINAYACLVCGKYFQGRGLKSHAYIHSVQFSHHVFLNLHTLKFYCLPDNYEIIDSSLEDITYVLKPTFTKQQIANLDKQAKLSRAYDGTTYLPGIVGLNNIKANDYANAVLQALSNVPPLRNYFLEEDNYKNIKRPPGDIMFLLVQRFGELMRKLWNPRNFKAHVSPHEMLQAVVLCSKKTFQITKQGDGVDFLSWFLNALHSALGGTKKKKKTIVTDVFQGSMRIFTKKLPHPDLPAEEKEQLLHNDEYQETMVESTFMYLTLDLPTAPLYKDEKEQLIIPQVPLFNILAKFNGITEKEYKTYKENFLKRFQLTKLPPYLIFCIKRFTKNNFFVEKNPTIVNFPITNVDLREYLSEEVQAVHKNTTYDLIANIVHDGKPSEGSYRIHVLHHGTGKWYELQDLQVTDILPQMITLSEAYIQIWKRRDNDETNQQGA
Summary of the method: as §1

USP4 = target: T4, USP4 (UniProt Q13107)
T4 sequence (whole entry): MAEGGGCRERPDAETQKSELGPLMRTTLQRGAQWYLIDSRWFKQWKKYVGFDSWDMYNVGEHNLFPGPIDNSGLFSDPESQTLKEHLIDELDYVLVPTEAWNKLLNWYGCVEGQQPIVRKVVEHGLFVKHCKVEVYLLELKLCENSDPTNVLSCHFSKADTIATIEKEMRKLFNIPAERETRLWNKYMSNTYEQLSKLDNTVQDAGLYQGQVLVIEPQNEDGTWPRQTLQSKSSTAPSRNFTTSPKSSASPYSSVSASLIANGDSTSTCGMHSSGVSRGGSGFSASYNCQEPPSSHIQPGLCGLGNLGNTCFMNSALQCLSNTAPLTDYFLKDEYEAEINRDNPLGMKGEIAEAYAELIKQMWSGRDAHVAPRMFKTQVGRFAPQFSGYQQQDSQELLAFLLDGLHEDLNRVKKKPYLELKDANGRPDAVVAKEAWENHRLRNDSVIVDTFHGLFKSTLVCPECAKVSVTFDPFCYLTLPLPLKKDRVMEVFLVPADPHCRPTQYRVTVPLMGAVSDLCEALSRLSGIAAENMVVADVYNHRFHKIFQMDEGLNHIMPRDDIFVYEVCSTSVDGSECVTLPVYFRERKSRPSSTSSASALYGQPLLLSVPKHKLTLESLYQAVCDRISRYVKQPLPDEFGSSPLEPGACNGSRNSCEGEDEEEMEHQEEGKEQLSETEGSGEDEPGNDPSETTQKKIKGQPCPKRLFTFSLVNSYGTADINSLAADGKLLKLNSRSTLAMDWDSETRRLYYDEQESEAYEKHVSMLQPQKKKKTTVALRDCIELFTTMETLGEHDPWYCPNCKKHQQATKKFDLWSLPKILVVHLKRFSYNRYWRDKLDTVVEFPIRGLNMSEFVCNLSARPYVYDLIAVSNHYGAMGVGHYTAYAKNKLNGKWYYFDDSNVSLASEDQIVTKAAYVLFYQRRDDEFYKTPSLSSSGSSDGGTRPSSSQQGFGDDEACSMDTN
Summary of the method: as §1

Measured: log2 ratio of Biotin-Ahx-Ub-VS probe labelling

Chain of USP34 (Q70CQ2 whole entry, the tested form may be a part): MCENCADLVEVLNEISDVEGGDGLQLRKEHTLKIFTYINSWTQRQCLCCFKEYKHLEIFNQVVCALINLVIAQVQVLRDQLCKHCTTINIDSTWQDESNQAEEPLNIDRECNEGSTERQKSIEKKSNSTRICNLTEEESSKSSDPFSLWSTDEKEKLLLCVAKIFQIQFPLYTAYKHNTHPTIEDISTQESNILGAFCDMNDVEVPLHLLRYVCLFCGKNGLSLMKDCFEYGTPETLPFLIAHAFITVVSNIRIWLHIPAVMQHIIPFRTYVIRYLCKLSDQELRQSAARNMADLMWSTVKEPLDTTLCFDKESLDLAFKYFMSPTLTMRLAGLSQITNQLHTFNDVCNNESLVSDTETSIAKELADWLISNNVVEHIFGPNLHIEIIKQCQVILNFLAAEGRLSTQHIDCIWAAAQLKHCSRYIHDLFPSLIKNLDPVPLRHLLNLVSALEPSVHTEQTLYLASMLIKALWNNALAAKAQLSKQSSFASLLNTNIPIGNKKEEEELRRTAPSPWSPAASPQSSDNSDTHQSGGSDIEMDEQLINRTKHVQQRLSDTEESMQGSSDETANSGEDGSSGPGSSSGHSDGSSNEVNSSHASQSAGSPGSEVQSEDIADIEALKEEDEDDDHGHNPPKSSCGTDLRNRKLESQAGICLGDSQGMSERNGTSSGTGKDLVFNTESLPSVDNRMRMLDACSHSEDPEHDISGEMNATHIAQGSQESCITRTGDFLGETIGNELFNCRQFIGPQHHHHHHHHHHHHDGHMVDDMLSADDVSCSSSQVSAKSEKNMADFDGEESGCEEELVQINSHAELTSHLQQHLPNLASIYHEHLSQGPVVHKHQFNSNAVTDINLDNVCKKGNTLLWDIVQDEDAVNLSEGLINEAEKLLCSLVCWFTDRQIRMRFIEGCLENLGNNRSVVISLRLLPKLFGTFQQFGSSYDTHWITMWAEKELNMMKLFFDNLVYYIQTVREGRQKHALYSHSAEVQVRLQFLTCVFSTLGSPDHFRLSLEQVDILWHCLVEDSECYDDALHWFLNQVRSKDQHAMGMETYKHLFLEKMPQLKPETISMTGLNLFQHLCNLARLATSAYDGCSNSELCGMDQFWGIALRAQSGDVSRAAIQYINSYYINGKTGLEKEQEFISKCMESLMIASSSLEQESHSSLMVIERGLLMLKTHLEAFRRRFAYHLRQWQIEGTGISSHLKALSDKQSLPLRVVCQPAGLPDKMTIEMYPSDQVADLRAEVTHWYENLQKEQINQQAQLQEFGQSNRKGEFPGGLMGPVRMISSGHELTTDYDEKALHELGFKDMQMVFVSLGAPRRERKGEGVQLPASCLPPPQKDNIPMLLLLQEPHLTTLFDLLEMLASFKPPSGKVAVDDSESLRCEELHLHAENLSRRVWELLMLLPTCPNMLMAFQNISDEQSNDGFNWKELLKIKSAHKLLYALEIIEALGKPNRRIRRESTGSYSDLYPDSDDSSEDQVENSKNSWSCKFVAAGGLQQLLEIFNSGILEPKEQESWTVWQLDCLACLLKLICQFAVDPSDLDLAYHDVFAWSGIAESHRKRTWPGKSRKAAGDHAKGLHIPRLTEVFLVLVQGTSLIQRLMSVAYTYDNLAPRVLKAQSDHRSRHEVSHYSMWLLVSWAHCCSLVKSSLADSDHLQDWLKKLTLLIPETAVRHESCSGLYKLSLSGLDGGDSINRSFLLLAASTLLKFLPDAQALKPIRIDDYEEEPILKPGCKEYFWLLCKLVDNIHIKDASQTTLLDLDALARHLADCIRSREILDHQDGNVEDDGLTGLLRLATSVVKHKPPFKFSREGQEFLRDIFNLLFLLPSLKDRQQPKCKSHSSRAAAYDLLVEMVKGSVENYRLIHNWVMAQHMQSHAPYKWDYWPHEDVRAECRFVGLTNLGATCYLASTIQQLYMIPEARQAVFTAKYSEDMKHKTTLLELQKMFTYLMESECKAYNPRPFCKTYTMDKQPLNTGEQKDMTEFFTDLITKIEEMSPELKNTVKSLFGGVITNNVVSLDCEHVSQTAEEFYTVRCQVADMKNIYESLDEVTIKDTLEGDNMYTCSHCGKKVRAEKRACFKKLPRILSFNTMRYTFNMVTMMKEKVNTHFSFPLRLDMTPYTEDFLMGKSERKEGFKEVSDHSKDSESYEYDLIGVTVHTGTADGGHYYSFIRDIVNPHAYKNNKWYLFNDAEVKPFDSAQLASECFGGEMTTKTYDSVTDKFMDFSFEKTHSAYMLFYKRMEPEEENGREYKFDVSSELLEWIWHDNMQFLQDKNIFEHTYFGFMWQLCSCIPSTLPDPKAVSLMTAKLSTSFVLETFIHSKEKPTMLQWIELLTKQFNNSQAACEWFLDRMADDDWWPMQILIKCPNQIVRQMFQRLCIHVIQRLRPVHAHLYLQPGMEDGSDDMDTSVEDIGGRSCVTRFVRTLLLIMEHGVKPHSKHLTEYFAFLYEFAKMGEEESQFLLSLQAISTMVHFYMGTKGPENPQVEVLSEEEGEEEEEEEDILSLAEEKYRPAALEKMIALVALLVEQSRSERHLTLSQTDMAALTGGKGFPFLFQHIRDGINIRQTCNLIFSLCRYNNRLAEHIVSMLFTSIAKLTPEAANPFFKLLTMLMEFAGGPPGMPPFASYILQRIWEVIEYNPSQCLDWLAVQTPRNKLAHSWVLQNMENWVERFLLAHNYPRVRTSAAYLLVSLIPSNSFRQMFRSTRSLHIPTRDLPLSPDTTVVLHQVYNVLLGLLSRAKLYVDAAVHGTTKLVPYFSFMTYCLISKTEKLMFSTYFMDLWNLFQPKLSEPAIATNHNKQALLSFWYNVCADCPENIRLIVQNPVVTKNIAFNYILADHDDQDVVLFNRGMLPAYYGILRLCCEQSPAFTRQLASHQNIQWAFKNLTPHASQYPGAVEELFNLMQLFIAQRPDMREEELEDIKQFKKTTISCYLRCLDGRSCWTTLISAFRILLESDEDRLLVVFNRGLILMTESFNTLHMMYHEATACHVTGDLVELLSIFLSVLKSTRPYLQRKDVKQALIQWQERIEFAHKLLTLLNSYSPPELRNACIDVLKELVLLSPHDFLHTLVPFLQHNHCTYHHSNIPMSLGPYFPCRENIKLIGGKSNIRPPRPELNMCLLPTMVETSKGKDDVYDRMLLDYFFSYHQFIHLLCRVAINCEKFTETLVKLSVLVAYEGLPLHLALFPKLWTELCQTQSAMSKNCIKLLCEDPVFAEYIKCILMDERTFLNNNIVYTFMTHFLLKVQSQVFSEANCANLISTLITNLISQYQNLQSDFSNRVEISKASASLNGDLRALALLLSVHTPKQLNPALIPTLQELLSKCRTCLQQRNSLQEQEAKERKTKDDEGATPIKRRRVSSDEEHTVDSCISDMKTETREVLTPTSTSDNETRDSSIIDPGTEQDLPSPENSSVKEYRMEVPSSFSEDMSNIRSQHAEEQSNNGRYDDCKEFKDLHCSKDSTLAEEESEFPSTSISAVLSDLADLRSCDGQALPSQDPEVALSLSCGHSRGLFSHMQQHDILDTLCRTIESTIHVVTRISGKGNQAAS

Cc1ccc(CC(NC(=O)CCl)c2ccccn2)cc1.Cl (stereo not given)
inactive: USP34 -0.162 | USP36 0.13 | USP38 -0.114 | USP39 -0.181 | USP4 0.169
